# GLP-1R inv ag = GLP-1 receptor (human) inverse agonism | P43220 | HEK293 GLP-1R CRE-luciferase, luminescence, 24 h; GLP-1R form is constitutively active | Potency, µM (highest dose often 38.3 µM), for inactives: top-dose activity change, negative = inhibition, hits mostly inhibitors | 410,000 tested, 1.6% active | AID 624417; also: % is scaled to controls: 0 for no effect and ±100 for the full control effect; nearly all actives have a fitted effect of over 55% in size
# Target sequence (P43220 whole entry, looked up): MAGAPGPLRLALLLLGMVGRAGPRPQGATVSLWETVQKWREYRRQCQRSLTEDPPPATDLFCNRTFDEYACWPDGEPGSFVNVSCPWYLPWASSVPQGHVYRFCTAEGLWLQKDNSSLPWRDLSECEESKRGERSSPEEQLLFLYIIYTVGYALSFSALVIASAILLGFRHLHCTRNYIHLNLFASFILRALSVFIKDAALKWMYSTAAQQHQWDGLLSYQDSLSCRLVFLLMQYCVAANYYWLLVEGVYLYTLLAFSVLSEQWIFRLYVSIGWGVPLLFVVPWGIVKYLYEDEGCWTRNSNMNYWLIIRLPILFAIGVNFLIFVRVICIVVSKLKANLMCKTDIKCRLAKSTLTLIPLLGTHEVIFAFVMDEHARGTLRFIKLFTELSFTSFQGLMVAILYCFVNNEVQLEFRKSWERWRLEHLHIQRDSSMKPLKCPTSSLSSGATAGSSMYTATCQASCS
#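 Readout was luciferase luminescence, measured 12 min after detection reagent at room temperature. Beforehand, GLP-1R reporter HEK293 cells had sat 12 h, then received compounds for 24 hr at 37 deg C.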
# RORgamma inh = inhibitors of mouse ROR gamma transcriptional activity. AID 2551. Potency, µM (top dose mostly 53.6 µM), for the others: at the top dose activity change, negative = inhibition, most hits filed as inhibitors. P51450. 310,000 tested, 5.4% active. Drosophila S2 Gal4-RORgamma UAS-luciferase reporter, 20 h; also: % is scaled to controls: 0 for no effect and ±100 for the full control effect; nearly all actives have a fitted effect of over 60% in size
#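 Stably transfected Drosophila Schneider cells are the test system, with ROR gamma fused to Gal4 and luciferase under UAS control; luminescence is read after 20 hr of 700 uM copper sulfate induction at ambient temperature.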
# Gal4-VP16 FLuc = counter-screen for ROR gamma inhibitors: Gal4-VP16 reporter | 310,000 tested, 3.5% active | Drosophila S2 Gal4-VP16 UAS-luciferase, luminescence, 20 h | Potency, µM (titrated, usually from 53.6 µM), without a hit: at the top dose activity, negative = inhibition, actives largely listed as inhibitors;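 also: Gal4-VP16 expression switched on by copper sulfate through the metallothionein promoter; % is scaled to controls: 0 for no effect and ±100 for the full control effect; nearly all actives have a fitted effect of over 50% in size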
# GLP1R ag = GLP-1 receptor (human) agonism; P43220; HEK293 GLP-1R CRE-luciferase, luminescence, 4-6 h; cells express a hypersensitive GLP-1R form; Potency, µM (doses to about 45.6 µM), for inactives: at the top dose activation, hits mostly activators; 380,000 tested, 0.007% active; AID 624172; also: % of control where 0% means no effect
# HEK293 tox = cytotoxicity in counter-screen for GLP-1R inverse agonists; HEK293 cAMP-luciferase reporter cells, luminescence, 24 h; AID 624418; 410,000 tested, 0.13% active; Potency, µM (top dose mostly 38.3 µM), inactives show at the highest dose activity change, negative = inhibition, most hits filed as inhibitors;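 also: loss of luciferase light is scored as toxicity; % is scaled to controls: 0 for no effect and ±100 for the full control effect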
#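 Step one: seed cells (200 cells/uL, DMEM with 10% Nu serum, 1% pen-strep). Step two: 12-hour incubation at 37 deg C. Step three: pin 23 nL compound, incubate 24 hr. Step four: add luciferase reagent, read luminescence 12 min later.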
# Starred values were filed as active, the others as inactive; ? = inconclusive; . = no result given; [ ] = dose if it differs, or a comment. Compounds with a hit are over-represented: about 5.9% of the library has one in this group of screens. Calls follow the shape of the dose curve; as a rule, active = well fitted curve in the direction sought with a large enough effect; inconclusive = small, poorly fitted or top-dose-only effect, or another doubt; inactive = no such curve, though single readings can be large; an effect the other way counts as inactive or inconclusive. Potency is read from the fitted curve at half-maximal effect.
SMILES,GLP-1R inv ag,RORgamma inh,Gal4-VP16 FLuc,GLP1R ag,HEK293 tox
CCOc1cc2sc(N3CCC(C(=O)Nc4ccc(CC)cc4)CC3)nc2cc1Br,39.0%,.,.,.,5.1%
COc1ccc(O)c(/C=N/NC(=O)c2ccc(CSc3nc(C)cc(C)n3)cc2)c1,?,1.26µM*,2.51µM*,13.2%,8.8%
CCOC(=O)C1=C(CN2CCN(C)CC2)NC(=O)NC1c1ccc(F)cc1 (stereo not given),7.9%,.,.,.,0.4%
CCOc1cccc(-c2nnc3sc(C4CCCCC4)nn23)c1,?,20µM*,?,-10.2%,-14.4%
COC(=O)c1cc2oc3ccccc3c2n1Cc1ccc(C)cc1,12.9%,.,.,.,4.1%
Cn1nc(C(F)(F)F)c(C(=O)Nc2ccc(F)cc2F)c1Sc1cccc(Cl)c1,12.6µM*,-9.4%,0.6%,-10.4%,-0.7%
CCc1nc(N2CCCCC2)c2oc3ccccc3c2n1,-7.3%,15.8µM*,-22.9%,8.6%,-17.3%
Cc1ccc(SC(CC(=O)c2ccc(F)cc2)C(=O)O)cc1 (stereo not given),?,?,-72.2%,2.4%,-2.3%
COc1ccc(C)c2sc(NNC(=O)COc3ccccc3)nc12,.,7.08µM*,-3.9%,.,.
O=C(CCCN1C(=O)/C(=C/c2ccccc2Cl)SC1=S)N1CCOCC1,-7.0%,?,?,-3.9%,6.8%
O=C(c1cnccn1)N1CCC2(CCCN(c3ccc(-c4ccccc4)cc3)C2)CC1,.,15.7%,-5.1%,.,.
c1cncc(-c2cncnc2NCc2cccs2)c1,.,20.0%,7.8%,.,.
COc1ccc(NC(=O)C(NS(=O)(=O)c2cccc3nsnc23)C(C)C)cc1 (stereo not given),3.9%,.,.,.,-8.3%
COc1ccccc1Nc1n[nH]c(=S)s1,18.0%,10µM*,5.0%,0.9%,3.9%
Cc1ccc(N(Cc2ccccc2)C(=O)c2ccc(Cl)c(S(=O)(=O)N3CCOCC3)c2)cc1,11.2µM*,.,.,1.7%,7.6%
COc1ccc(CNC(=O)C2CCN(c3nnc(-n4c(C)ccc4C)s3)CC2)c(OC)c1,8.1%,.,.,.,-2.4%
CC1C/C(=C/c2ccco2)C(=O)/C(=C/c2ccco2)C1 (stereo not given),.,31.1%,17.3%,.,.
CC(C)C[C@@H](CN1CCCC1CN1C(=S)NC[C@@H]1Cc1ccc(O)cc1)N1C[C@H](Cc2ccc(O)cc2)N(CC2CCCCC2)C1=S (stereo not given in full),11.2µM*,.,.,-1.3%,?
CC(C)(C)c1ccc(C(=O)c2c[nH]c(C(=O)NCc3ccco3)c2)cc1,1.0%,?,12.6µM*,-8.2%,1.0%
O=C(O)c1ccc(-n2c(-c3ccccc3)n[nH]c2=S)cc1,-0.7%,6.3%,-0.7%,0.9%,1.6%
O=C(NCCc1c[nH]c2ccccc12)[C@H]1C[C@@H]1[C@H](NP(=O)(c1ccccc1)c1ccccc1)c1ccccc1,.,?,-4.8%,.,.
Cc1ccc(Cn2c(C(=O)NCCCN3CCOCC3)cc3sccc32)cc1,0.0%,-12.1%,-11.5%,0.5%,1.5%
CCc1nnc(NC(=O)c2ccc(S(=O)(=O)N(CCOC)CCOC)cc2)s1,10.7%,0.6%,15.9%,-6.3%,1.4%
Cc1cc(C)n(-c2nc(N(C)C)nc(N(C)C)n2)n1,?,2.82µM*,7.08µM*,-6.1%,?
CCOc1ccc(-c2c(C(=O)N/N=C(\C)c3ccccc3OC)nnn2-c2nonc2N)cc1,-29.3%,5.62µM*,-7.4%,6.6%,6.4%
SMILES,GLP-1R inv ag,RORgamma inh,Gal4-VP16 FLuc,GLP1R ag,HEK293 tox
CN(C)CCNC(=O)C1CCN(c2ncnc3c2nc2n3CCCCC2)CC1,2.7%,.,.,.,2.6%
CN(C)CC(=O)N1c2ccccc2CCc2ccc(NC(=O)c3ccc(N)cc3)cc21,0.4%,7.94µM*,7.08µM*,1.9%,-21.0%
COc1ccccc1-n1ncc2c(=O)[nH]c(SCC(=O)Nc3ccc(Cl)cc3)nc21,-1.9%,.,.,.,-0.7%
CCCC(=O)N/C(N)=N/c1nc2ccccc2o1,?,10µM*,-28.5%,7.4%,-12.0%
CCCC12CN3CC(CCC)(CN(C1)C3c1ccc(OC(C)C)cc1)C2=O (stereo not given),10.3%,.,.,.,3.7%
S=C(NCc1ccccn1)Nc1ccc(Cl)cc1Cl,-22.4%,8.91µM*,12.6µM*,-0.2%,-2.4%
COC(=O)C(C(C)C)N1CC(=O)c2ccccc2S1(=O)=O (stereo not given),.,-17.0%,-9.5%,.,.
NS(=O)(=O)c1ccc(CCNC(=O)Cc2ccccc2[N+](=O)[O-])cc1,9.9%,4.3%,8.6%,8.5%,-8.2%
O=C(N/N=C/C=C/c1ccccc1)c1cccnc1,0.9%,5.62µM*,?,8.5%,1.8%
O=C(c1cccs1)N1CCN(C(=O)c2cn(-c3ccccc3)nc2-c2ccccc2)CC1,10µM*,.,.,-3.1%,-0.2%
Cc1c(N=Nc2ccc(O)cc2)c(=O)n(-c2ccccc2)n1C,37.9%,-6.7%,1.5%,13.7%,-4.1%
S=C(Nc1ccc(Oc2ccccc2)cc1)N1CCOCC1,13.7%,-22.1%,-2.0%,7.0%,-1.5%
CCC1(c2ccccc2)NC(=S)N(c2ccc(C)cc2)N1 (stereo not given),81.3%,5.01µM*,?,-0.6%,7.9%
COC(=O)C1=C(C)N=C2SC(C#N)=C(N)N2C1c1cc(OC)c(OC)c(OC)c1 (stereo not given),-13.0%,16.5%,2.7%,26.9%,36.8%
COc1cc(OC)cc(-c2n[nH]c(=S)n2-c2ccc3c(c2)OCO3)c1,16.3%,5.62µM*,?,0.3%,-12.1%
Cc1ccc(Nc2nc(CSc3n[nH]c(N)n3)cs2)cc1,1.5%,12.6µM*,-13.0%,8.3%,0.0%
CC(C)(C)c1ccc(-c2n[nH]c(=S)n2-c2ccccc2)cc1,31.5%,3.16µM*,2.82µM*,0.2%,?
CC1CCCN(c2ncnc3c2cnn3-c2ccccc2)C1 (stereo not given),?,?,5.01µM*,-3.0%,17.1%
Cc1cccc(NS(=O)(=O)c2ccc3oc(=O)c4ncn(C)c4c3c2)c1C,19.1%,.,.,.,?

# Screening results: PubChem BioAssay, National Center for Advancing Translational Sciences (NCATS)
